# Screening results: PubChem, National Center for Advancing Translational Sciences (NCATS)
# Pf growth 96h: Primary qHTS for delayed death inhibitors of the malarial parasite plastid, 96 hour incubation | P. falciparum luciferase reporter growth, 96 h | Potency, µM (doses to about 28.7 µM), for the others: at the top dose activity change, negative = inhibition, hits mostly inhibitors | 320,000 tested, 6.9% active | AID 504834, 2011; active = well fitted inhibition curve with a large enough effect; inconclusive = small, poorly fitted or top-dose-only effect, or another doubt; inactive = no such curve, though single readings can be large or run the other way; also: potency is read from the fitted curve at half-maximal effect; % is scaled to controls: 0 for no effect and ±100 for the full control effect
#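 P. falciparum expressing integrated firefly luciferase, in erythrocytes at 2% hematocrit, 0.05% parasitemia, incubated with compounds 96 h at 37 C, 5% CO2. Growth inhibition read as loss of luminescence; two-generation exposure targets delayed-death apicoplast inhibitors.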
# CHX counter-1: Cycloheximide Counterscreen for Small Molecule Inhibitors of Shiga Toxin | cell reporter, cycloheximide protein synthesis inhibition counterscreen | max response, % | 300,000 tested, 12% active | AID 2314, 2010; in the data active = max response mostly above about 13%, no sharp cut-off; inactive = mostly below about 14%; also: read at 38.3 µM for the half of the compounds with a filed dose; 0% is about no effect
# Pf growth 48h: Primary qHTS for delayed death inhibitors of the malarial parasite plastid, 48 hour incubation | AID 504832, 2011 | 310,000 tested, 5.9% active | P. falciparum luciferase growth in erythrocytes, 48 h | Potency, µM (titrated, usually from 28.7 µM), inactives show at the top dose activity change, negative = inhibition, actives largely listed as inhibitors; active = well fitted inhibition curve with a large enough effect; inconclusive = small, poorly fitted or top-dose-only effect, or another doubt; inactive = no such curve, though single readings can be large or run the other way; also: potency is read from the fitted curve at half-maximal effect; % is scaled to controls: 0 for no effect and ±100 for the full control effect
#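 Here the parasites carry a stable luciferase gene and grow inside erythrocytes in Albumax-based RPMI medium with compound for one erythrocytic cycle. Activity is scored as loss of luminescent signal.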
# Shiga inhibitor: A qHTS for Small Molecule Inhibitors of Shiga Toxin; 290,000 tested, 9.2% active; Vero cells, Shiga toxin protein synthesis inhibition reporter; inhibition, % at 38.7 µM; in the data active = inhibition mostly above about 28%, no sharp cut-off; inactive = mostly below about 43%; also: 0% is about no effect
# NS1 inh: qHTS Assay for Inhibitors of Influenza NS1 Protein Function; Potency, µM (series often up to 46.1 µM), without a hit: top-dose activity, positive = more growth; 270,000 tested, 0.4% active; AID 2326, 2010; also: potency is read from the fitted curve at half-maximal effect; actives are rising curves; nearly all actives have a fitted effect of over 50% in size
#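 Growth recovery, yeast-based: influenza A NS1 expressed in S. cerevisiae causes slow growth, and suppressors are detected by OD600. The parent strain without NS1 is used as positive control.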
# CHX counter-2: Cycloheximide Counterscreen for Small Molecule Inhibitors of Shiga Toxin (Confirmatory). shares compounds with Shiga inhibitor. Cycloheximide counterscreen, protein synthesis reporter, Shiga toxin assay. Potency, µM (titrated, usually from 38.3 µM), inactives show at the highest dose activity (activation), actives largely listed as activators. 510 tested, 3% active; also: potency is read from the fitted curve at half-maximal effect; 0% is about no effect
# The depositor's hits bear a star; ? = inconclusive; / = no result shown; + = active, no number; [ ] = dose if it differs, or a comment. Only some compounds are listed: those with a hit (about 21% of all), similar ones and a draw of the others. Unless noted, calls follow the shape of the full dose curve.
SMILES,Pf growth 96h,CHX counter-1,Pf growth 48h,Shiga inhibitor,NS1 inh,CHX counter-2
CCSc1nnc(NC(=O)[C@@H](NC(=O)c2ccc(C(C)(C)C)cc2)C(C)C)s1,?,8,?,34*,21%,0%
O=C(NNC(=O)c1nc(Cl)ccc1Cl)c1ccc(F)cc1,2%,-2,5%,24*,2%,0%
COc1ccc2c(C)nc(N/C(N)=N/S(=O)(=O)c3ccc(C)cc3)nc2c1,?,-2,?,-7,4%,/
CCn1c(SCC(=O)NCc2ccco2)nc2c1c(=O)n(C)c(=O)n2C,-34%,-2,16%,68*,-7%,-1%
Cc1ccc(O)c(NC(=O)C2CCCCC2)c1,?,8,0%,34*,-3%,1%
O=C(c1ccc(O)cc1)c1ccc(C(=O)c2ccc(O)cc2)cc1,?,7,?,3,3%,/
O=S(=O)(O)c1cc(O)ccc1O,43%,/,26%,/,/,/
Cc1ccc(S(=O)(=O)NC(=O)COc2ccccc2C)c(C)c1,-23%,2,14%,-6,-37%,/
CCn1ccnc1CN1CCCC(CO)(Cc2cccc(OC)c2)C1 (configuration not stated),?,19,-4%,-2,5%,/
CCOC(=O)CCCn1ccc2cc(S(=O)(=O)N3CCCC3)ccc21,?,-2,-7%,-4,-5%,/
CC(=O)c1cccc(N2C(=O)C3C4CCC(C4=C(C)C)C3C2=O)c1 (configuration not stated),-17%,1,-17%,25*,?,-3%
CCN1CCN(c2cc(=O)n(Cc3ccc(F)cc3)c(=O)[nH]2)CC1,58%,7,38%,-1,/,/
O=C(NN1C(=O)C2C3CCC(O3)C2C1=O)c1ccco1 (configuration not stated),?,-3,-3%,-8,10%,/
S=c1[nH]ncn1/N=C/c1ccc(Br)cc1,23%,8,14%,1,-36%,/
COc1ccc(N2CCN(Cc3csc(C)c3-c3ccc(C)cc3)CC2)cc1,0%,-3,10µM*,40*,-3%,-2%
CC(C)(C)C(=O)Cn1ncc(N2CCOCC2)c(Br)c1=O,0%,4,16%,26*,3%,5%
O=c1cnnc(N/N=C/c2ccccn2)[nH]1,?,-2,?,-18,-1%,/
Cc1cc(C)n(-c2nc3c(c(=O)[nH]c(=O)n3C)n2Cc2cccc(Br)c2)n1,3%[5.75 µM],4,?,84*,0%,-3%
COc1ccc(OCc2cccc(C(=O)O)c2)cc1,?,9,4%,52*,-53%,0.032µM*
COc1ccc(-c2cn3c(C)c(C(=O)NC(C)C)sc3n2)cc1,-1%,8,10%,53*,0%,3%
CN1CCN(NC(=O)CC(C)(C)C)CC1,51%[1.15 µM],-1,?,28,/,/
O=C(/C=C/Nc1ccc(F)cc1F)c1ccco1,-35%,10,47%,49*,-7%,0.25µM*
Cc1c(N=c2scc(-c3ccccc3)n2CCO)c(=O)n(-c2ccccc2)n1C,5%,-3,0%,-6,7%,/
CCOc1ccc(CCNC(=O)C2CCN(S(=O)(=O)N3CC(C)CC(C)C3)CC2)cc1OCC (configuration not stated),-12%,-5,-19%,-1,4%,/
COc1ccc(CNC(=O)C(OC(=O)c2ccco2)c2ccccc2F)cc1 (configuration not stated),-10%,-1,58%,40*,-6%,5%
SMILES,Pf growth 96h,CHX counter-1,Pf growth 48h,Shiga inhibitor,NS1 inh,CHX counter-2
COc1ccc(NS(=O)(=O)c2ccc(NS(=O)(=O)c3cccs3)cc2)cc1,0%,-5,10%,-8,6%,/
CCN1CCN(Cc2nnc(-c3ccc(C)cc3)o2)CC1,23%,5,33%,43*,5%,-1%
COc1ccccc1NC(=O)CSc1nnc(CC(=O)Nc2ccccc2F)n1C,2%,11,6%,56*,-6%,-2%
CCN(CC)S(=O)(=O)c1cccc(NC(=O)/C=C/c2ccc([N+](=O)[O-])cc2)c1,?,-2,-1%,-22,27%,/
C=C1C(O)C2OC3(CCC(/C=C/C(C)C4CC(C)=CC5(OC(CC(C)(O)C(=O)O)CCC5O)O4)O3)CCC2OC1C(O)CC(C)C1OC2(CCCCO2)CCC1C (configuration not stated),/,-3,/,+,/,3%
Cc1ccc(NC(=O)c2cccc(N3C(=O)C4C5C=CC(C5)C4C3=O)c2)cc1C (configuration not stated),12µM*,6,-21%,18*,-4%,3%
COc1ccc(C)cc1S(=O)(=O)N1CCCC(C(=O)NC2CC2)C1 (configuration not stated),-18%,0,9%,-23,-5%,/
O=c1cc(-c2cccc(F)c2)[nH]c2ccc(Cl)cc12,/,9,/,+,/,-2%
C/C(=N\NC(=O)c1ccncc1)c1c(O)n(-c2ccccc2)c(=O)[nH]c1=O,8%,8,-7%,-13,-2%,/
CC1CCCCN1CCCOC(=O)c1ccccc1 (configuration not stated),-4%,/,-13%,/,/,/
S=C(Nc1ccccc1Cl)N1CCOCC1,11%,-2,0%,-10,5%,/
COc1ccc(NC2=CC(c3ccccc3)N(c3ccc(OC)cc3)C2=O)cc1 (configuration not stated),5%,5,-7%,65*,7%,-2%
CNC(=O)CSc1nc2sccc2c(=O)n1-c1ccccc1,8%,-6,-2%,-9,14%,/
O=C(C(Sc1ccccc1)c1ccccc1)N1CCOCC1 (configuration not stated),?,-1,7%,46*,8%,-4%
Cc1cccn2cc(-c3cccc(S(=O)(=O)N4CC(C)OC(C)C4)c3)nc12 (configuration not stated),?,-1,-18%,28*,-43%,-1%
COc1ccccc1Nc1cc(C(=O)N2CCc3ccccc3C2)c2ccccc2n1,?,11,?,30*,/,1%
CCOc1ccc(NC(=O)CN(C)C(=O)c2cc([N+](=O)[O-])ccc2N2CCOCC2)cc1OCC,-11%,/,?,/,/,/
COc1ccc2[nH]c(-c3ccccc3)cc(=O)c2c1,/,17,/,+,/,?
COc1ccc(NC(=O)c2c(Cl)n(C)c3ccccc23)cc1,139%,11,35%,40*,0%,13µM*
COc1ccc(S(=O)(=O)N2CCN(C)CC2)cc1C,?,-7,/,-21,?,/
